Results: ChEMBL document CHEMBL3988442, “University of Dundee, Small-Polar-MMV Screening Library” (2021)
Hit rate of the full screen: of about 48,000 compounds, about 13,000 (27%) showed an effect of 50% or more. Some of the results follow.

These compounds were tested on Wolbachia pipientis (assay: Anti-Wolbachia Cell-Based Screen). Settings: 5 µM.
Assay type: functional
Set-up: scale not given: in the data most compounds retested in dose-response had high values

How did the “Percent Effect” value turn out when Cc1cccc(C(=O)N2C[C@@H]3[C@H](CC(=O)Nc4cccnc4)[C@@H]3C2)n1.O=C(O)C(F)(F)F.O=C(O)C(F)(F)F was run?
Its value is -1.772%.

How did the “Percent Effect” value turn out when CN(c1ccc(CNC(=O)c2c[nH]c(=O)c(Cl)c2)cc1)C1CCCCC1 was run?
Its value is 0.5041%.

How did the “Percent Effect” value turn out when O=C(C1CC1)N1CCCCCC1C1CCN(c2ncccn2)CC1 (centres undefined) was run?
Its value is -21.65%.

Which “Percent Effect” value does the source give for CC(=O)Nc1ccc2c(c1)CN(C(=O)c1ccco1)CC2 here?
The value was 113.8%.

CCOc1ccnc(N2CCN(C(=O)c3cn[nH]c3CC)CC2)n1 was tested. Which “Percent Effect” value did it give?
Its value is -0.2597%.

For CN(CCCc1nccn1C)C(=O)C1CCN(C(=O)C2CCCC2)CC1, which “Percent Effect” value is on record?
Its value is -7.854%.

For O=C(CCNc1ncccn1)NCCc1ccn(-c2ccccc2)n1, which “Percent Effect” value is on record?
The value was 0.9035%.

CC(C)(C)OC(=O)NCC(=O)NCc1ccc(Cl)s1 was tested. Which “Percent Effect” value did it give?
The value was 16.63%.

Which “Percent Effect” value does the source give for O=C(O)C(F)(F)F.c1csc(CNCC2COCc3c(-c4ccoc4)nnn3C2)n1 (centres undefined) here?
Its value is 7.766%.

Cc1nnc([C@H]2C[C@H]3OCC[C@H]3N(S(=O)(=O)N(C)C)C2)o1 was tested. Which “Percent Effect” value did it give?
Its value is -11.67%.

How did the “Percent Effect” value turn out when CCS(=O)(=O)N1C[C@@H](c2nnc(C)o2)C[C@H]2OCC[C@H]21 was run?
Its value is 1.952%.

How did the “Percent Effect” value turn out when NC(=O)CCCNC(=O)c1cc(Br)c2c(c1)OCCO2 was run?
Its value is -9.821%.

With CS(=O)(=O)N1CCOCC2(CCN(Cc3ccoc3)CC2)C1.O=C(O)C(F)(F)F as the compound, how does the “Percent Effect” value read?
Its value is 115.7%.

How did the “Percent Effect” value turn out when Cc1n[nH]c(C2CN(C(=O)c3scnc3C)CCO2)n1 (centres undefined) was run?
Its value is -53.57%.

Which “Percent Effect” value does the source give for CCOC(=O)CNC(=O)c1cccnc1Sc1cc(OC)ccc1OC here?
Its value is 162.1%.

O=C1CN(C(=O)C2CCOCC2)CCN1Cc1ccc(Cl)cc1 was tested. Which “Percent Effect” value did it give?
The value was -5.322%.

With Cc1nc(NC(=O)c2nn(-c3ccc(F)cc3C)cc2O)n[nH]1 as the compound, how does the “Percent Effect” value read?
Its value is 158.1%.

How did the “Percent Effect” value turn out when CN(Cc1cccc(-n2cccn2)c1)c1cc(N2CCCC2)nc(N)n1 was run?
The value was 13.85%.

Which “Percent Effect” value does the source give for Cc1cc(-c2nccn2CCN2CCCCC2CO)oc1C (centres undefined) here?
Its value is 12.23%.

Which “Percent Effect” value does the source give for CN1CCOC[C@H]1c1nc(-c2cccc(F)c2)c[nH]1 here?
Its value is 6.119%.

For CN(Cc1cn2c(n1)CN(C1CCOC1)CC2)Cc1ccco1.O=C(O)C(F)(F)F.O=C(O)C(F)(F)F (centres undefined), which “Percent Effect” value is on record?
Its value is -12.79%.

How did the “Percent Effect” value turn out when O=C(NS(=O)(=O)c1cc(Cl)sc1Cl)c1cccc2c1OCCO2 was run?
Its value is -19.53%.

For Cc1cccc(CN2CCC3(CCCN(C(=O)c4ccsc4)C3)C2=O)n1.O=C(O)C(F)(F)F (centres undefined), which “Percent Effect” value is on record?
Its value is -5.258%.

For Cc1cc(C(=O)N2CCNC(c3ccccc3)C2)c2ccc(F)cc2n1 (centres undefined), which “Percent Effect” value is on record?
The value was 81.03%.

O=C(c1ccccc1-n1cccn1)N1CCC(Nc2cccnn2)CC1 was tested. Which “Percent Effect” value did it give?
Its value is 157.4%.

For c1cnc(N2CCO[C@H]3[C@H](OCCN4CCOCC4)CC[C@@H]32)nc1, which “Percent Effect” value is on record?
Its value is 4.128%.

With CS(=O)(=O)Nc1cccc(CNC(=O)CCNC(=O)c2cccs2)c1 as the compound, how does the “Percent Effect” value read?
The value was 4.351%.

Cc1ccc(-c2nc(CN3CCN(CCO)CC3)co2)cc1 was tested. Which “Percent Effect” value did it give?
The value was 88.55%.

O=C(c1[nH]nc(C2CC2)c1Cl)N1CCN(C2CC2)C(=O)C1 was tested. Which “Percent Effect” value did it give?
Its value is -4.23%.

For CCS(=O)(=O)N1CCc2ccc(NC(=O)Nc3ccccc3C)cc21, which “Percent Effect” value is on record?
The value was 122.8%.

For NC(=O)C1(c2cnccn2)CCCN1Cc1ccc(Cl)c(F)c1 (centres undefined), which “Percent Effect” value is on record?
Its value is 137%.

How did the “Percent Effect” value turn out when Cc1nc2n(n1)CC(NCc1nc(C)c(C)o1)CC2 (centres undefined) was run?
Its value is -8.158%.

With CN1CCN(Cc2cccnc2)C(=O)C12CCN(CC1CCOC1)CC2.O=C(O)C(F)(F)F.O=C(O)C(F)(F)F.O=C(O)C(F)(F)F (centres undefined) as the compound, how does the “Percent Effect” value read?
Its value is -19.27%.

With O=C(NCCCNc1ccccn1)NCC1CCS(=O)(=O)C1 (centres undefined) as the compound, how does the “Percent Effect” value read?
Its value is 10.33%.

Which “Percent Effect” value does the source give for CN(CC(F)(F)F)C(=O)CNC(=O)Cc1ccc(O)cc1Cl here?
Its value is -9.929%.

For O=C(NCCc1ccc(F)cc1)NCC(O)c1cccc(F)c1 (centres undefined), which “Percent Effect” value is on record?
The value was 98.05%.

With CN(Cc1ccc(Cl)c(F)c1)C(=O)CCc1ccncc1 as the compound, how does the “Percent Effect” value read?
Its value is 0.9629%.

Which “Percent Effect” value does the source give for NC(=O)C1CN(C(=O)Nc2ccccc2Oc2ccccc2Cl)CCO1 (centres undefined) here?
Its value is 94.62%.

How did the “Percent Effect” value turn out when COCC(=O)N1C[C@@H](C)[C@](O)(C(C)C)C1 was run?
Its value is 101.1%.

For CCN(CC)S(=O)(=O)c1ccc(CNC(=O)c2cc(C)on2)cc1, which “Percent Effect” value is on record?
Its value is 15.58%.

Which “Percent Effect” value does the source give for Cc1ncc2c(n1)CN(CC(=O)Nc1nnc(C)s1)CC2 here?
The value was 120.8%.

With CCCN1CCCn2c(nc(CNC(=O)c3nccn3C)cc2=O)C1.O=C(O)C(F)(F)F as the compound, how does the “Percent Effect” value read?
The value was -4.018%.

Which “Percent Effect” value does the source give for Cc1cc(C)n(C2CN(Cc3ccc(C(=O)N4CCCC4)cc3)C2)n1 here?
Its value is -4.233%.

Which “Percent Effect” value does the source give for COc1ccc(CN2CCC(CO)(Cc3ccc(Cl)cc3)CC2)c(O)c1 here?
The value was -0.5928%.

CC(C)N(CC(=O)Nc1cccc(C#N)c1)C1CC1 was tested. Which “Percent Effect” value did it give?
Its value is -12.82%.

Which “Percent Effect” value does the source give for Cc1ccc(N2CCC3(CCN(Cc4csc(C)n4)CC3)CC2)nn1 here?
Its value is -10.89%.

For COc1ccc(CN(Cc2ccco2)Cc2[nH]cnc2C)c(OC)c1.O=C(O)CC(O)(CC(=O)O)C(=O)O, which “Percent Effect” value is on record?
The value was 111.9%.

Which “Percent Effect” value does the source give for COCCNC(=O)[C@@H]1CC[C@@H]2[C@@H](CCN2c2ncc(F)cn2)O1.O=C(O)C(F)(F)F here?
The value was -10.3%.

How did the “Percent Effect” value turn out when O=C(CN1CCCCC1)Nc1ncc(Br)cc1Br was run?
The value was 116.4%.

How did the “Percent Effect” value turn out when O=C(NCC1CC1)[C@H]1CC[C@@H]2[C@@H](CCN2Cc2ccoc2)O1 was run?
The value was 3.009%.

With CC1(c2ccccc2)CCC(=O)N(CCN2CCOC2=O)C1 (centres undefined) as the compound, how does the “Percent Effect” value read?
Its value is -0.3831%.

How did the “Percent Effect” value turn out when CC(C)Sc1ncccc1C(=O)NCc1ccoc1 was run?
Its value is 124.5%.

For CN(C(=O)C1CSCN1S(=O)(=O)c1ccc(F)cc1)C1CC1 (centres undefined), which “Percent Effect” value is on record?
Its value is 5.468%.

CC1CCN(CCNC(=O)c2cncnc2C(C)C)CC1 was tested. Which “Percent Effect” value did it give?
Its value is -7.999%.

How did the “Percent Effect” value turn out when COc1ccccc1OCCC(=O)N1CCCC1Cn1cc(C)cn1 (centres undefined) was run?
Its value is -7.788%.

For CCc1nnsc1C(=O)N1CCCC(COc2ccc(F)cc2)C1 (centres undefined), which “Percent Effect” value is on record?
The value was -1.511%.

With CCC(C)(NCC(N)=O)c1nccs1 (centres undefined) as the compound, how does the “Percent Effect” value read?
Its value is -7.734%.

How did the “Percent Effect” value turn out when CN(C)S(=O)(=O)NCCn1nc(-c2ccccc2)n(C)c1=O was run?
The value was -0.1642%.

For COCc1cnc2n1CCN(C1CCCC1)C2C.O=C(O)C(F)(F)F (centres undefined), which “Percent Effect” value is on record?
The value was 11.21%.
